Assay results from PubChem BioAssay (Tox21).
Records with an inconclusive call do not appear. The source made the active and inactive calls. Unless noted, the call rests on the fitted dose curve.

Tests used:
[1] = Nuclear factor erythroid 2-related factor 2/antioxidant responsive element (Nrf2/ARE) small molecule agonists: qHTS cell viability counter screen in human keratinocytes (AID 1919968; active means well fitted curve in the direction sought with a large enough effect in the repeat runs; an effect the other way counts as inactive or inconclusive; further: nearly all actives have a fitted effect of over 55% in size)
How it was run: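 After a 5 h attachment period, ARE-reporter keratinocytes were dosed with compounds in DMSO and then cultured 23 h at 37 C. Cell viability came from CellTiter-Fluor signal read after a further 1 h.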

[2] = Nuclear factor erythroid 2-related factor 2/antioxidant responsive element (Nrf2/ARE) small molecule agonists: luciferase reporter gene qHTS assay in human keratinocytes (AID 1919969); further: nearly all actives have a fitted effect of over 35% in size; further: potency means the concentration at half of the fitted maximal effect
[3] = molecular target: Gonadotropin-releasing hormone receptor (Homo sapiens) (UniProt P30968); assay: Human gonadotropin-releasing hormone receptor (GnRHR) small molecule agonists, calcium flux assay in GnRHR-HEK293 cells (AID 1920063); further: nearly all actives have a fitted effect of over 35% in size
How it was run: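 We seeded human GnRHR-expressing HEK293 cells for 18 hours, loaded them with calcium dye for an hour at 37 C, added test compounds, and recorded fluorescence intensity kinetically for three minutes.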

[4] = molecular target: KiSS-1 receptor (Homo sapiens) (UniProt Q969F8); assay: Human kisspeptin (KISS1R) small molecule agonists, calcium flux assay in KISS1R-HEK293 cells (AID 1920064; active means well fitted curve in the direction sought with a large enough effect in the repeat runs; an effect the other way counts as inactive or inconclusive)
How it was run: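 Kinetic calcium assay, 1 s sampling over 3 min at Ex/Em 480/540, in HEK293 cells engineered with human KISS1R; compounds delivered in DMSO after 1 h dye loading.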

[5] = G protein-coupled receptor (GPCR) small molecule agonists, calcium flux assay: HEK293 wild type cell line counter screen (AID 1920065)
How it was run: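 Calcium-sensitive dye, loaded 1 h at 37 C into cells cultured 18 h, reports compound-evoked calcium release as fluorescence (Ex/Em 480/540), measured over 3 min. Agonist mode; 15-point titrations, triplicate.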

[6] = p53 small molecule agonists, cell-based qHTS assay with human liver microsomes (AID 1963577);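 further: p53 response element beta-lactamase reporter cells with liver microsomes plus NADPH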
How it was run: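 HLM-supplemented p53RE-bla reporter assay: 16 h compound exposure at 37 C, microsomes and NADPH each 0.5 mg/mL final, read by fluorescence intensity.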

[7] = p53 small molecule agonists, cell-based qHTS assay with rat liver microsomes (AID 1963578)
How it was run: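 Quantitative HTS of the Tox21 10K library: p53RE-bla cells, rat liver microsomes plus NADPH at 0.5 mg/mL final each, 16 h at 37 C, beta-lactamase fluorescence detection.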

[8] = p53 small molecule agonists, cell-based qHTS assay with human liver microsomes: qHTS cell viability counter screen (AID 1963579); further: nearly all actives have a fitted effect of over 45% in size
How it was run: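 Viability of p53RE-bla cells is measured as CellTiter-Glo luminescence following a 16 h, 37 C incubation with compound, liver microsomes from human donors and NADPH.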

[9] = p53 small molecule agonists, cell-based qHTS assay with rat liver microsomes: qHTS cell viability counter screen (AID 1963580); further: nearly all actives have a fitted effect of over 45% in size
How it was run: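 p53RE-bla HCT-116 cells were exposed 16 h at 37 C to compounds with rat liver microsomes (0.5 mg/mL) and NADPH (0.5 mg/mL). Viability was measured in the same wells as ATP content by CellTiter-Glo luminescence.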

[10] = p53 small molecule agonists, cell-based qHTS assay (AID 1963582; active means well fitted activation curve with a large enough effect in the signal ratio in the repeat runs, not every such curve was filed as active; the % refers to the signal ratio)
How it was run: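 In this cell-based concentration-response screen, a p53 response element drives beta-lactamase; cells received DMSO-borne compounds after 5 h culture and were incubated a further 16 h before FRET substrate development.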

[11] = molecular target: 5-hydroxytryptamine receptor 2A (Homo sapiens) (UniProt P28223); assay: 5-hydroxytryptamine receptor 2A (HTR2A) small molecule agonists, cell-based qHTS assay (AID 1963587); further: nearly all actives have a fitted effect of over 30% in size
How it was run: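 CHO cells stably expressing human HTR2A, plated 18 h, loaded with calcium dye 1 h at 37 C. Agonist mode: compounds added and intracellular calcium fluorescence recorded kinetically for 2 min at 1 sec intervals.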

[12] = molecular target: Muscarinic acetylcholine receptor M1 (Homo sapiens) (UniProt P11229); assay: Cholinergic receptor muscarinic 1 (CHRM1) small molecule antagonists, cell-based qHTS assay (AID 1963588); further: nearly all actives have a fitted effect of over 40% in size
How it was run: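 CHRM1-CHO calcium-flux assay, antagonist mode. Cells were seeded 18 h, dye-loaded 1 h at 37 C and given compound for 5 min at RT, then acetylcholine was added at 50nM. FDSS fluorescence was read 3 min; 15 concentrations, three runs.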

[13] = molecular target: Muscarinic acetylcholine receptor M1 (Homo sapiens) (UniProt P11229); assay: Cholinergic receptor muscarinic 1 (CHRM1) small molecule agonists, cell-based qHTS assay (AID 1963589); further: nearly all actives have a fitted effect of over 35% in size
How it was run: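 Measures agonist-induced intracellular calcium rise. Stable human CHRM1 CHO line, 1 h dye load at 37 C, compounds from DMSO, kinetic fluorescence read.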

[14] = cAMP Responsive Elements (CRE) small molecule agonists, cell-based qHTS assay (AID 1963590)
How it was run: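 A CRE-responsive beta-lactamase reporter in HEK 293T cells was used. Treatment ran 3 h at 37 C; detection used LiveBLAzer B/G FRET substrate for 2 h at room temperature.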

[15] = cAMP Responsive Elements (CRE) small molecule antagonists, cell-based qHTS assay (AID 1963591; active means well fitted inhibition curve with a large enough effect in the signal ratio in the repeat runs, not every such curve was filed as active; the % refers to the signal ratio)
How it was run: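 HEK293T cells carrying a CRE-driven beta-lactamase reporter receive compound and NKH477 (0.25 uM final) for 3 h. Fluorescence from LiveBLAzer B/G FRET substrate is read after 2 h at room temperature.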

[16] = molecular target: Beta-2 adrenergic receptor (Homo sapiens) (UniProt P07550); assay: Adrenergic beta2 receptor (ADRB2) small molecule antagonists, cell-based qHTS assay (AID 1963592); further: series mostly up to about 92 µM; nearly all actives have a fitted effect of over 50% in size
How it was run: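 Cells (CHO, stable ADRB2 overexpression) incubated 18-20hr at 37C; compounds added from DMSO; agonist mix (1nM isoproterenol, 100uM IBMX, 25uM Ro-20-1724) added; 0.5hr RT; d2-cAMP and anti-cAMP-cryptate added; 1hr RT; 665/615 nm read.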

[17] = molecular target: D(2) dopamine receptor (Homo sapiens) (UniProt P14416); assay: Dopamine D2 receptor (DRD2) small molecule antagonists, cell-based qHTS assay (AID 1963595; active means well fitted inhibition curve with a large enough effect in the signal ratio in the repeat runs, with a control signal flat; the % refers to the signal ratio; further: potency means the concentration at half of the fitted maximal effect)
How it was run: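 HTRF cAMP read-out at 665 and 620 nm emission (340 nm excitation). Antagonist mode: compounds were tested against 12 nM quinpirole in DRD2-HEK293 cells, with 200 nM NKH477 raising cAMP and 0.1 mM Ro20-1724 blocking its breakdown.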

[18] = molecular target: 5-hydroxytryptamine receptor 2A (Homo sapiens) (UniProt P28223); assay: 5-hydroxytryptamine receptor 2A (HTR2A) small molecule antagonists, cell-based qHTS assay (AID 1963586); further: nearly all actives have a fitted effect of over 45% in size
How it was run: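 Antagonist-mode intracellular calcium assay: DOI (4 nM) added after 5 min compound pre-incubation at room temperature to dye-loaded HTR2A-CHO cells. Fluorescence followed for 3 min, sampled every second.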

[19] = molecular target: D(2) dopamine receptor (Homo sapiens) (UniProt P14416); assay: Dopamine D2 receptor (DRD2) small molecule agonists, cell-based qHTS assay (AID 1963594); further: nearly all actives have a fitted effect of over 35% in size
How it was run: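 HEK293 cells stably expressing human DRD2, pre-treated with PDE inhibitor Ro20-1724 (0.1 mM final) and compound 10 min at room temperature, then stimulated with NKH477 (200nM […]) for 30 min. cAMP read by HTRF (665/620 nm).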
On the % scale 0 is the no-effect control and ±100 the full control effect.

Sequence of KiSS-1 receptor (Homo sapiens) (Q969F8 whole entry, looked up): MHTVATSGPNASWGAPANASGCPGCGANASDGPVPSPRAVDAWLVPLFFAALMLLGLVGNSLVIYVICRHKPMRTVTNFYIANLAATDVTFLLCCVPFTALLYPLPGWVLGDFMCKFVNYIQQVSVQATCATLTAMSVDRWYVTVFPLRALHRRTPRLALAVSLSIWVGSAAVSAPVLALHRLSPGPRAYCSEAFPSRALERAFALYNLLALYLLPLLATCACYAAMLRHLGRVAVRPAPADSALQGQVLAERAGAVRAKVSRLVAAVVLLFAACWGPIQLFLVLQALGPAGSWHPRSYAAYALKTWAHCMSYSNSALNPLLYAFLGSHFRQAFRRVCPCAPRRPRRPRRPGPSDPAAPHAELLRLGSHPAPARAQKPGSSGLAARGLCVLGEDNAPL
Sequence of Muscarinic acetylcholine receptor M1 (Homo sapiens) (P11229 whole entry, looked up): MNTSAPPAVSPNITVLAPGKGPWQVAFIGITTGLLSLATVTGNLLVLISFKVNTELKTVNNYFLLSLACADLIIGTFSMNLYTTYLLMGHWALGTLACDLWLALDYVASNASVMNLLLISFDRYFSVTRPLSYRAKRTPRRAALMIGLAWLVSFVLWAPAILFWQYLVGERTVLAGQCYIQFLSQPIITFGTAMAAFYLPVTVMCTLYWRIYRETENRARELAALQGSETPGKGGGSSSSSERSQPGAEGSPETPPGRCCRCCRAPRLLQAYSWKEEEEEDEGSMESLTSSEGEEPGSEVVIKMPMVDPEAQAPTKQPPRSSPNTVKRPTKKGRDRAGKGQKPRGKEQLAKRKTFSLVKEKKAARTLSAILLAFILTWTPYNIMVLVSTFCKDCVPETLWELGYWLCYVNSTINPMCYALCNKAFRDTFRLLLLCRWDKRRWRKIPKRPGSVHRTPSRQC
Sequence of D(2) dopamine receptor (Homo sapiens) (P14416 whole entry, looked up): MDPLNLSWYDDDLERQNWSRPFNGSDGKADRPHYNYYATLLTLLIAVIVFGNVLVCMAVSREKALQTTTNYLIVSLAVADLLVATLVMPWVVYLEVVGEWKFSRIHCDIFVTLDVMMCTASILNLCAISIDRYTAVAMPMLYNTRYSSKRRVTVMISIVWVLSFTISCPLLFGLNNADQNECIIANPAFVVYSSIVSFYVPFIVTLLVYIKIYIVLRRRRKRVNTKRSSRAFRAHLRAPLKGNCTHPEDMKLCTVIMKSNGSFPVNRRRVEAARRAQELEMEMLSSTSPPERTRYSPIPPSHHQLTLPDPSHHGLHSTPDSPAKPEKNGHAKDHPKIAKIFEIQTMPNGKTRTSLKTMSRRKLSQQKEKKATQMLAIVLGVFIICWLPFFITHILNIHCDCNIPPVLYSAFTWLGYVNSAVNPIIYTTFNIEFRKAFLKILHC
Sequence of 5-hydroxytryptamine receptor 2A (Homo sapiens) (P28223 whole entry, looked up): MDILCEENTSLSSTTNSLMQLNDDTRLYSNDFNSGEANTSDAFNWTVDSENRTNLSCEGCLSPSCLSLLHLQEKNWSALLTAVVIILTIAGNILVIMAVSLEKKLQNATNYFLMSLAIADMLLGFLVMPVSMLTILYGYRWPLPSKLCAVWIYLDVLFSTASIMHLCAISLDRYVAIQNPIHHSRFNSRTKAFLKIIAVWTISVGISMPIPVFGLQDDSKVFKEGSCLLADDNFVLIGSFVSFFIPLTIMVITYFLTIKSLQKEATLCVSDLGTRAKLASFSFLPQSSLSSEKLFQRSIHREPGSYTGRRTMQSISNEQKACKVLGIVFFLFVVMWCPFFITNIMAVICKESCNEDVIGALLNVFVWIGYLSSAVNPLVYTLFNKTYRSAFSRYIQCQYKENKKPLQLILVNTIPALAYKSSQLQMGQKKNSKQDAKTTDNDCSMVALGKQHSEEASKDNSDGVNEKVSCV
Sequence of Gonadotropin-releasing hormone receptor (Homo sapiens) (P30968 whole entry, looked up): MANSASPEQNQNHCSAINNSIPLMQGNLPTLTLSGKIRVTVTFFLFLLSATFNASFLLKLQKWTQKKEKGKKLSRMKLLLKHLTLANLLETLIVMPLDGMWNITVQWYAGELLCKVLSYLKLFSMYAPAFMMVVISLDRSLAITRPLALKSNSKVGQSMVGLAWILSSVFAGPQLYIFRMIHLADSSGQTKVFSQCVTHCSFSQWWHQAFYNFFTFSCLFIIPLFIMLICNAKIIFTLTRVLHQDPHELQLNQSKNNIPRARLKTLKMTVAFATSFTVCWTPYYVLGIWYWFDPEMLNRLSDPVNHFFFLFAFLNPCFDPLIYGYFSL
Sequence of Beta-2 adrenergic receptor (Homo sapiens) (P07550 whole entry, looked up): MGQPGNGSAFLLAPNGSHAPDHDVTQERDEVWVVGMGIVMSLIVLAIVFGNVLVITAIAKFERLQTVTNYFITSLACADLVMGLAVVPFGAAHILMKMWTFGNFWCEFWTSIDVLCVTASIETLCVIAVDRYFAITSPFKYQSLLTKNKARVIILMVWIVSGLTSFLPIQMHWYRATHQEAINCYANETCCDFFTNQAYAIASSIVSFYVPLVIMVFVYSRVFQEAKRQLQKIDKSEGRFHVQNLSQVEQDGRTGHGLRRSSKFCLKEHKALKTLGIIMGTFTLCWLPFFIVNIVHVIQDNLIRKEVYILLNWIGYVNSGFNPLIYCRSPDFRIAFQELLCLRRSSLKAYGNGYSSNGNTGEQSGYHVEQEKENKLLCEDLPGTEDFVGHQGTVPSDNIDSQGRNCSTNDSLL

C1CCN(CN2CCCCC2)CC1
inactive: Potency [1] | Potency [2] | Potency [3] | outcome [4] | outcome [5] | Potency [6] | Potency [7] | Potency [8] | Potency [9] | Potency [10] | Potency [11] | Potency [12] | Potency [13] | Potency [14] | Potency [15] | Potency [16] | Potency [17]

O=C(c1ccc(O)cc1)c1ccc(O)cc1
inactive: Potency [1] | Potency [2] | Potency [3] | outcome [4] | outcome [5] | Potency [6] | Potency [7] | Potency [8] | Potency [9] | Potency [18] | Potency [11] | Potency [12] | Potency [13] | Potency [15] | Potency [16] | Potency [19]

CCC(=O)O[C@]1(C(=O)CCl)[C@@H](C)C[C@H]2[C@@H]3CCC4=CC(=O)C=C[C@]4(C)[C@@]3(F)[C@@H](O)C[C@@]21C
inactive: Potency [1] | Potency [2] | Potency [3] | outcome [4] | outcome [5] | Potency [6] | Potency [7] | Potency [8] | Potency [9] | Potency [10] | Potency [16] | Potency [19] | Potency [17]

COc1cc(C(=O)NS(=O)(=O)c2ccccc2C)ccc1Cc1cn(C)c2ccc(NC(=O)OC3CCCC3)cc12
inactive: Potency [1] | Potency [2] | Potency [3] | outcome [4] | outcome [5] | Potency [6] | Potency [7] | Potency [8] | Potency [9] | Potency [10] | Potency [16] | Potency [19] | Potency [17]

CC(C(=O)O)c1cccc(Oc2ccccc2)c1 (stereo not given)
inactive: Potency [1] | Potency [2] | Potency [3] | outcome [4] | outcome [5] | Potency [6] | Potency [7] | Potency [8] | Potency [9] | Potency [10] | Potency [14] | Potency [15] | Potency [16] | Potency [19] | Potency [17]

Cc1cc(C(C)(C)C)c(O)c(C)c1Cn1c(=O)n(Cc2c(C)cc(C(C)(C)C)c(O)c2C)c(=O)n(Cc2c(C)cc(C(C)(C)C)c(O)c2C)c1=O
inactive: Potency [1] | Potency [2] | Potency [3] | outcome [4] | outcome [5] | Potency [6] | Potency [7] | Potency [8] | Potency [9] | Potency [18] | Potency [11] | Potency [12] | Potency [13] | Potency [14] | Potency [16] | Potency [19] | Potency [17]

CN1CCN(c2c(F)cc3c(=O)c(C(=O)O)cn4c3c2SCC4)CC1
inactive: Potency [1] | Potency [2] | Potency [3] | outcome [4] | outcome [5] | Potency [6] | Potency [7] | Potency [8] | Potency [9] | Potency [18] | Potency [11] | Potency [12] | Potency [13] | Potency [16] | Potency [17]

CCCCc1nc(Cl)c(CO)n1Cc1ccc(-c2ccccc2-c2nn[nH]n2)cc1
inactive: Potency [1] | Potency [2] | Potency [3] | outcome [4] | outcome [5] | Potency [6] | Potency [7] | Potency [8] | Potency [9] | Potency [10] | Potency [14] | Potency [19] | Potency [17]

O=Cc1c2ccccc2c(Cl)c2ccccc12
inactive: Potency [1] | Potency [3] | outcome [4] | outcome [5] | Potency [6] | Potency [7] | Potency [8] | Potency [9] | Potency [18] | Potency [11] | Potency [12] | Potency [13] | Potency [14] | Potency [15] | Potency [19] | Potency [17]
active: Potency [2] 7.51 µM

NC(=O)COCCN1CCN(C(c2ccccc2)c2ccc(Cl)cc2)CC1 (stereo not given)
inactive: Potency [1] | Potency [2] | Potency [3] | outcome [4] | outcome [5] | Potency [6] | Potency [7] | Potency [8] | Potency [9] | Potency [18] | Potency [11] | Potency [12] | Potency [13] | Potency [14] | Potency [15] | Potency [16] | Potency [17]

CCOC(=O)C1=C(C)NC(C)=C(C(=O)OC)C1c1cccc(Cl)c1Cl (stereo not given)
inactive: Potency [1] | Potency [2] | Potency [3] | outcome [4] | outcome [5] | Potency [6] | Potency [7] | Potency [8] | Potency [9] | Potency [10] | Potency [14] | Potency [15] | Potency [16] | Potency [19] | Potency [17]

CC(C)(O)c1ccccc1CC[C@@H](SCC1(CC(=O)O)CC1)c1cccc(/C=C/c2ccc3ccc(Cl)cc3n2)c1
inactive: Potency [1] | Potency [2] | Potency [3] | outcome [4] | outcome [5] | Potency [6] | Potency [7] | Potency [8] | Potency [9] | Potency [10] | Potency [14] | Potency [15] | Potency [16] | Potency [19]

C=C[Si](C)(C)Cl
inactive: activity change, negative = cytotoxicity [1] -0.368% [at 8.39 µM] | activity, positive = activation [2] -0.9% [at 8.39 µM] | activity change [3] -0.471% [at 5.22 µM, hits give high values] | activation [4] -1.18% [at 6.97 µM] | activation [5] 0.126% [at 5.23 µM] | activation [6] -12.4% [at 5.99 µM] | activation [7] 0.959% [at 5.99 µM] | activity change, negative = cytotoxicity [8] -13% [at 5.99 µM] | activity change, negative = cytotoxicity [9] 8.84% [at 5.99 µM] | activation [10] 0.341% [at 5.99 µM] | activation [11] -0.8% [at 7.02 µM] | activation [13] 0.156% [at 6.97 µM] | activation [14] 0.4% [at 8.39 µM] | activity change, negative = inhibition [15] -10% [at 8.39 µM] | activity change, negative = inhibition [16] 2.31% [at 8.39 µM] | activation [19] 0.612% [at 8.39 µM] | activity change, negative = inhibition [17] 6.57% [at 8.38 µM]

NC(=O)c1ccccc1[N+](=O)[O-]
inactive: Potency [1] | Potency [2] | Potency [3] | outcome [4] | outcome [5] | Potency [6] | Potency [7] | Potency [8] | Potency [9] | Potency [18] | Potency [11] | Potency [12] | Potency [13] | Potency [14] | Potency [16] | Potency [19] | Potency [17]

CN1[C@@H]2CC[C@H]1CC(OC(=O)c1c[nH]c3ccccc13)C2 (stereo not given in full)
inactive: Potency [1] | Potency [2] | Potency [3] | outcome [4] | outcome [5] | Potency [6] | Potency [7] | Potency [8] | Potency [9] | Potency [10] | Potency [14] | Potency [15] | Potency [19] | Potency [17]

CCCC(C(=O)OCCN(CC)CC)(c1ccccc1)c1ccccc1
inactive: Potency [1] | Potency [2] | Potency [3] | outcome [4] | outcome [5] | Potency [6] | Potency [7] | Potency [8] | Potency [9] | Potency [10] | Potency [11] | Potency [12] | Potency [13] | Potency [19]
active: Potency [17] 26.6 µM
